Experimental data as given in the supplement of paper PMC12282887.
± gives the standard deviation of the averaged measurements.

Experiments:
Experiment in all cases: promoter activity interaction Z-score (Lux/OD deviation from empty-vector control); higher = stronger promoter induction by the compound
[1] = system: E. coli BW25113 acrABp lux reporter
Procedure, shortened: (§1)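 E. coli BW25113 luxCDABE reporter strains grew at 37°C in 40 µl LB Lennox in 384-well plates, with OD600 and luminescence read every 30 min for 12 h. After integration over 0–8 h for wild type or 1–9 h for deletion strains, wells under 10% of the median growth value were removed. Each score is the Z-transformed residual of growth-normalised luminescence fitted against a control.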

[2] = system: E. coli BW25113 marRABp lux reporter
Procedure, shortened: as §1

[3] = system: E. coli BW25113 micFp lux reporter
Procedure, shortened: as §1

[4] = system: E. coli BW25113 ompFp lux reporter
Procedure, shortened: as §1

[5] = system: E. coli BW25113 robp lux reporter
Procedure, shortened: as §1

[6] = system: E. coli BW25113 soxSp lux reporter
Procedure, shortened: as §1

[7] = system: E. coli BW25113 tolCp lux reporter
Procedure, shortened: as §1

[8] = 0.12 µg/ml, genetic background: wild type
[9] = 0.12 µg/ml, genetic background: ΔmarA
[10] = 0.12 µg/ml, genetic background: Δrob
[11] = 0.12 µg/ml, genetic background: ΔsoxS
[12] = 0.23 µg/ml, genetic background: wild type
[13] = 0.23 µg/ml, genetic background: ΔmarA
[14] = 0.23 µg/ml, genetic background: Δrob
[15] = 0.23 µg/ml, genetic background: ΔsoxS
[16] = 0.47 µg/ml, genetic background: wild type
[17] = 0.47 µg/ml, genetic background: ΔmarA
[18] = 0.47 µg/ml, genetic background: Δrob
[19] = 0.47 µg/ml, genetic background: ΔsoxS
[20] = 0.94 µg/ml, genetic background: ΔmarA
[21] = 0.94 µg/ml, genetic background: Δrob
[22] = 0.94 µg/ml, genetic background: wild type

## NC[C@H]1O[C@H](O[C@H]2[C@H](O)[C@@H](O[C@H]3O[C@H](CO)[C@@H](O)[C@H](N)[C@H]3O)[C@H](N)C[C@@H]2N)[C@H](N)C[C@@H]1O [Tobramycin]
[1]; [8]
  promoter activity interaction Z-score: 0.275 ± 0.78
[1]; [9]
  promoter activity interaction Z-score: -0.0864 ± 0.66
[1]; [10]
  promoter activity interaction Z-score: -0.374 ± 0.06
[1]; [11]
  promoter activity interaction Z-score: -0.499 ± 0.77
[1]; [12]
  promoter activity interaction Z-score: 0.0585 ± 0.16
[1]; [13]
  promoter activity interaction Z-score: -1.02 ± 0.59
[1]; [14]
  promoter activity interaction Z-score: -0.281 ± 0.11
[1]; [15]
  promoter activity interaction Z-score: -0.243 ± 0.067
[1]; [16]
  promoter activity interaction Z-score: 0.268 ± 0.32
[1]; [17]
  promoter activity interaction Z-score: 0.0843 ± 0.8
[1]; [18]
  promoter activity interaction Z-score: 0.184 ± 0.22
[1]; [19]
  promoter activity interaction Z-score: -0.000211 ± 0.53
[2]; [8]
  promoter activity interaction Z-score: -0.211 ± 0.075
[2]; [9]
  promoter activity interaction Z-score: -0.0912 ± 0.16
[2]; [10]
  promoter activity interaction Z-score: -0.0729 ± 0.021
[2]; [11]
  promoter activity interaction Z-score: -0.3 ± 0.41
[2]; [12]
  promoter activity interaction Z-score: -0.379 ± 0.14
[2]; [13]
  promoter activity interaction Z-score: -0.269 ± 0.26
[2]; [14]
  promoter activity interaction Z-score: -0.264 ± 0.11
[2]; [15]
  promoter activity interaction Z-score: -0.0572 ± 0.44
[2]; [16]
  promoter activity interaction Z-score: 0.112 ± 0.2
[2]; [17]
  promoter activity interaction Z-score: 0.108 ± 0.0063
[2]; [18]
  promoter activity interaction Z-score: 0.123 ± 0.14
[2]; [19]
  promoter activity interaction Z-score: 0.021 ± 0.34
[3]; [8]
  promoter activity interaction Z-score: 0.116 ± 0.093
[3]; [9]
  promoter activity interaction Z-score: -0.103 ± 0.25
[3]; [10]
  promoter activity interaction Z-score: -0.119 ± 0.027
[3]; [11]
  promoter activity interaction Z-score: -0.254 ± 0.025
[3]; [12]
  promoter activity interaction Z-score: 0.0087 ± 0.2
[3]; [13]
  promoter activity interaction Z-score: -0.183 ± 0.0032
[3]; [14]
  promoter activity interaction Z-score: -0.106 ± 0.21
[3]; [15]
  promoter activity interaction Z-score: 0.447 ± 0.0099
[3]; [16]
  promoter activity interaction Z-score: 0.395 ± 0.47
[3]; [17]
  promoter activity interaction Z-score: -0.0629 ± 0.026
[3]; [18]
  promoter activity interaction Z-score: -0.0597 ± 0.061
[3]; [19]
  promoter activity interaction Z-score: -0.0982 ± 0.012
[3]; [20]
  promoter activity interaction Z-score: -0.362
[3]; [21]
  promoter activity interaction Z-score: -0.382
[4]; [8]
  promoter activity interaction Z-score: -0.387 ± 0.068
[4]; [9]
  promoter activity interaction Z-score: -0.3 ± 0.42
[4]; [10]
  promoter activity interaction Z-score: -0.413 ± 0.19
[4]; [11]
  promoter activity interaction Z-score: -0.487 ± 0.17
[4]; [12]
  promoter activity interaction Z-score: -0.622 ± 0.16
[4]; [13]
  promoter activity interaction Z-score: -0.759 ± 0.15
[4]; [14]
  promoter activity interaction Z-score: -0.556 ± 0.035
[4]; [15]
  promoter activity interaction Z-score: -0.0491 ± 0.17
[4]; [16]
  promoter activity interaction Z-score: -0.491 ± 0.36
[4]; [17]
  promoter activity interaction Z-score: -0.148 ± 0.12
[4]; [18]
  promoter activity interaction Z-score: -0.134 ± 0.25
[4]; [19]
  promoter activity interaction Z-score: -0.273 ± 0.14
[5]; [8]
  promoter activity interaction Z-score: 0.0204 ± 0.029
[5]; [9]
  promoter activity interaction Z-score: -0.389 ± 0.14
[5]; [10]
  promoter activity interaction Z-score: -0.392 ± 0.68
[5]; [11]
  promoter activity interaction Z-score: -0.688 ± 0.16
[5]; [12]
  promoter activity interaction Z-score: -0.193 ± 0.42
[5]; [13]
  promoter activity interaction Z-score: -0.587 ± 0.68
[5]; [14]
  promoter activity interaction Z-score: -0.421 ± 0.28
[5]; [15]
  promoter activity interaction Z-score: -0.277 ± 0.056
[5]; [16]
  promoter activity interaction Z-score: 0.112 ± 0.36
[5]; [17]
  promoter activity interaction Z-score: 0.0227 ± 0.29
[5]; [18]
  promoter activity interaction Z-score: -0.0785 ± 0.74
[5]; [19]
  promoter activity interaction Z-score: -0.163 ± 0.8
[5]; [20]
  promoter activity interaction Z-score: -0.438
[6]; [8]
  promoter activity interaction Z-score: -0.268 ± 0.23
[6]; [9]
  promoter activity interaction Z-score: -0.327 ± 0.091
[6]; [10]
  promoter activity interaction Z-score: -0.404 ± 0.1
[6]; [11]
  promoter activity interaction Z-score: -0.552 ± 0.76
[6]; [12]
  promoter activity interaction Z-score: -0.406 ± 0.046
[6]; [13]
  promoter activity interaction Z-score: -0.398 ± 0.089
[6]; [14]
  promoter activity interaction Z-score: -0.3823 ± 0.0022
[6]; [15]
  promoter activity interaction Z-score: -0.224 ± 0.31
[6]; [16]
  promoter activity interaction Z-score: -0.337 ± 0.16
[6]; [17]
  promoter activity interaction Z-score: -0.48 ± 0.096
[6]; [18]
  promoter activity interaction Z-score: -0.274 ± 0.22
[6]; [19]
  promoter activity interaction Z-score: -0.474 ± 0.4
[6]; [22]
  promoter activity interaction Z-score: -0.762
[6]; [21]
  promoter activity interaction Z-score: -0.904
[7]; [8]
  promoter activity interaction Z-score: -0.242 ± 0.84
[7]; [9]
  promoter activity interaction Z-score: -0.0707 ± 0.59
[7]; [10]
  promoter activity interaction Z-score: -0.601 ± 1.1
[7]; [11]
  promoter activity interaction Z-score: -1.14 ± 0.68
[7]; [12]
  promoter activity interaction Z-score: -0.456 ± 0.35
[7]; [13]
  promoter activity interaction Z-score: -1.13 ± 0.17
[7]; [14]
  promoter activity interaction Z-score: -0.0625 ± 1.8
[7]; [15]
  promoter activity interaction Z-score: 0.772 ± 0.56
[7]; [16]
  promoter activity interaction Z-score: -0.509 ± 0.71
[7]; [17]
  promoter activity interaction Z-score: -0.277 ± 0.22
[7]; [18]
  promoter activity interaction Z-score: 1.06 ± 1.1
[7]; [19]
  promoter activity interaction Z-score: 0.0909 ± 0.58
[7]; [22]
  promoter activity interaction Z-score: -0.901 ± 0.46
[7]; [20]
  promoter activity interaction Z-score: -0.459
[7]; [21]
  promoter activity interaction Z-score: -0.895 ± 0.19
[7]; 0.94 µg/ml, genetic background: ΔsoxS
  promoter activity interaction Z-score: -0.128 ± 1
